Laboratory results as given in PubChem BioAssay AID1159580 (chemical genetic matrix, 2015).
Several values for one entry are separate records, joined by “and”; a condition that tells them apart may be missing. Equal entries are not always repeated. Among all 5,500 compounds or so, about 2,000 (36%) were called active. About 18% were inconclusive and are not listed. Rule as the data show it: active = normalized growth mostly below about 0.91 (no sharp cut-off); inconclusive = no clear call, values can overlap the other calls; inactive = mostly above about 0.92. Some of the results follow.

Test: chemical genetic growth profiling, strain panel (AID 1159580);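 also: tested at 20 µM; growth read once vehicle control cultures reached saturation at 30 °C; 1 = growth at the plate median or of vehicle wells; lower values mean less growth of the strain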
Details: S. cerevisiae deletion strains, growth OD

Measured: normalized growth

NCC(O)CC(=O)O (centres undefined)
inactive: locus YAL021C, strain ccr4, hits give low values 1.01 | locus YAL026C, strain drs2, hits give low values 0.967 | locus YAL030W, strain snc1, hits give low values 0.98 | locus YBL061C, strain skt5, hits give low values 0.986 | locus YBR009C, strain hhf1, hits give low values 0.962 | locus YBR021W, strain FUR4, hits give low values 0.999 | locus YBR023C, strain chs3, hits give low values 0.994 | locus YBR171W, strain sec66, hits give low values 0.989 | locus YBR229C, strain ROT2, hits give low values 1.01 | locus YBR231C, strain swc5, hits give low values 0.995 | locus YBR279W, strain paf1, hits give low values 0.991 | locus YCL011C, strain gbp2, hits give low values 0.966 | locus YCL016C, strain dcc1, hits give low values 0.994 | locus YCL029C, strain bik1, hits give low values 0.992 | locus YCL061C, strain MRC1, hits give low values 0.995 | locus YCL069W, strain vba3, hits give low values 0.984 | locus YCR088W, strain abp1, hits give low values 0.977 | locus YDL005C, strain med2, hits give low values 0.969 | locus YDL035C, strain GPR1, hits give low values 1.01 | locus YDL040C, strain nat1, hits give low values 0.991 | locus YDL074C, strain BRE1, hits give low values 1.01 | locus YDL101C, strain DUN1, hits give low values 1.01 | locus YDL134C, strain PPH21, hits give low values 1.01 | locus YDL185W, strain tfp1, hits give low values 0.994 | locus YDL192W, strain arf1, hits give low values 0.997 | locus YDR001C, strain nth1, hits give low values 0.977 | locus YDR069C, strain doa4, hits give low values 1.04 | locus YDR101C, strain arx1, hits give low values 1.02 | locus YDR137W, strain rgp1, hits give low values 0.988 | locus YDR159W, strain sac3, hits give low values 0.968 | locus YDR162C, strain NBP2, hits give low values 1.02 | locus YDR195W, strain ref2 0.951 | locus YDR297W, strain sur2, hits give low values 0.986 | locus YDR318W, strain mcm21, hits give low values 1.01 | locus YDR334W, strain swr1, hits give low values 0.975 | locus YDR335W, strain msn5, hits give low values 0.988 | locus YDR388W, hits give low values 0.999 | locus YDR392W, strain spt3, hits give low values 0.892 | locus YDR502C, strain sam2, hits give low values 0.991 | locus YEL003W, strain gim4, hits give low values 0.964 | locus YEL037C, strain rad23, hits give low values 0.977 | locus YEL061C, strain CIN8 (second series), hits give low values 0.966 | locus YEL061C, strain CIN8, hits give low values 1.01 | locus YER015W, strain faa2, hits give low values 0.986 | locus YER016W, strain bim1, hits give low values 0.983 | locus YER110C, hits give low values 1 | locus YER111C, strain swi4, hits give low values 0.974 | locus YER155C, strain BEM2 (second series), hits give low values 0.997 | locus YER155C, strain BEM2, hits give low values 1.01 | locus YER167W, strain BCK2, hits give low values 1.01 | locus YFR010W, strain ubp6, hits give low values 0.973 | locus YGL078C, strain dbp3, hits give low values 0.994 | locus YGL086W, strain mad1, hits give low values 1 | locus YGL167C, strain pmr1, hits give low values 0.957 | locus YGL173C, strain kem1, hits give low values 0.984 | locus YGL227W, strain vid30, hits give low values 0.955 | locus YGL240W, strain doc1, hits give low values 0.989 | locus YGL248W, strain PDE1, hits give low values 1.01 | locus YGL253W, strain hxk2, hits give low values 0.989 | locus YGR078C, strain PAC10, hits give low values 1.01 | locus YGR135W, strain pre9, hits give low values 1 | locus YGR252W, strain gcn5, hits give low values 0.982 | locus YHR013C, strain ard1, hits give low values 0.964 | locus YHR027C, strain rpn1, hits give low values 0.997 | locus YHR030C, strain SLT2, hits give low values 1.01 | locus YHR079C, strain IRE1 (second series), hits give low values 1 | locus YHR079C, strain IRE1, hits give low values 1.03 | locus YHR094C, strain hxt1, hits give low values 0.988 | locus YHR129C, strain ARP1, hits give low values 1.01 | locus YHR142W, strain chs7, hits give low values 1.02 | locus YHR200W, strain rpn10, hits give low values 0.999 | locus YIL066C, strain RNR3, hits give low values 1.02 | locus YIL073C, strain SPO22, hits give low values 1.03 | locus YIL125W, strain kgd1, hits give low values 1.01 | locus YIR030C, strain dcg1, hits give low values 1 | locus YJL092W, strain hpr5, hits give low values 0.99 | locus YJL095W, strain BCK1 (second series), hits give low values 1.01 | locus YJL095W, strain BCK1, hits give low values 1.01 and 1.02 | locus YJL115W, strain asf1, hits give low values 0.981 | locus YJL129C, strain trk1, hits give low values 0.991 | locus YJL134W, strain LCB3, hits give low values 1.01 | locus YJL154C, strain vps35, hits give low values 0.981 | locus YJL164C, strain tpk1, hits give low values 1.06 | locus YJL166W, strain qcr8, hits give low values 1.02 | locus YJL168C, strain set2, hits give low values 0.997 | locus YJL187C, strain SWE1 (second series), hits give low values 1.02 | locus YJL187C, strain SWE1, hits give low values 0.994 | locus YJR043C, strain POL32, hits give low values 1.02 | locus YJR066W, strain TOR1, hits give low values 0.924
